The values that follow come from PubChem BioAssay (NCI).

Structures are written as SMILES. The panel holds about 79,000 compounds, 15% with a hit somewhere; the sample as a whole holds those more often. Values without a mark were called inactive. Activity calls are given as the source filed them. Cut-off read from the data, not from the text of the source: active = growth inhibition above about 70%; inactive = the rest.

Assay [1] is described as follows: NCI Yeast Anticancer Drug Screen. Data for the rad50 strain (AID 155).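 Note: 0% = growth of vehicle-only cultures of the same strain.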 As to conditions: S. cerevisiae rad50 strain growth inhibition; at 50.0 µM; active compounds read high. The essentials: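 Growth of the mutant yeast was measured after compound exposure and referenced to vehicle-treated cultures.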
Assay [2] can be described thus: NCI Yeast Anticancer Drug Screen. Data for the mec2-1 strain (AID 157). The note with it: S. cerevisiae mec2-1 strain, at 50.0 µM, active compounds read high. Summed up:
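Each compound was tested on mec2-1 yeast, a strain altered in DNA damage repair or cell cycle control. Growth inhibition is reported relative to vehicle.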

Assay [3] can be described thus: NCI Yeast Anticancer Drug Screen. Data for the sgs1 mgt1 strain (AID 161).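 Note: 0% = growth of cultures given vehicle only.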 As to conditions: S. cerevisiae sgs1 mgt1 strain, at 50.0 µM, active compounds read high. Summed up:
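Read-out: growth inhibition vs vehicle controls. Cells: mutant yeast strain deficient in DNA damage repair.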

A short description of assay [4]: NCI Yeast Anticancer Drug Screen. Data for the cln2 rad14 strain (AID 165).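 Note: 0% = growth equal to vehicle treated cultures.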 As to conditions: S. cerevisiae cln2 rad14 strain, at 50.0 µM, active compounds read high. Summed up: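 Test compounds were added to cln2 rad14 yeast cultures; inhibition of growth was then determined by comparison with vehicle treatment.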
The nature of assay [5]: NCI Yeast Anticancer Drug Screen. Data for the bub3 strain (AID 167). The note with it: S. cerevisiae bub3 mutant strain, at 50.0 µM, active compounds read high. The essentials: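 Whole-cell yeast assay. The mutant strain was incubated with compounds, and growth inhibition was determined by comparison with vehicle-treated cells.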
Assay [6] in a line: NCI Yeast Anticancer Drug Screen. Data for the mlh1 rad18 strain (AID 175). The note with it: S. cerevisiae mlh1 rad18 strain growth inhibition; at 50.0 µM; active compounds read high. Summed up: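 Inhibition values reflect reduced growth of mutant yeast versus vehicle-treated controls following compound exposure; the mutations affect DNA damage repair.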

With `Cc1ccccc1-c1nnc(-c2ccc3ccccc3c2)o1`, the growth inhibition in assay [1] is 7.3%; in assay [2] it was -4.25%; in assay [3] it was -4.65%; in assay [4], -36.5%; in assay [5] it was 1.05%; in assay [6], -1.05%.

On to `CCCCCCOC(=O)C(C)(O)C(Cl)c1ccccc1` (stereo unspecified), for which the growth inhibition in assay [1] was 3.95%; in assay [2], -0.45%; in assay [3], -5.4%; in assay [4], 3.9%; in assay [5] it was 9.3%; in assay [6], -10.2%.

Consider `O=c1oc2c(ccc3ccccc32)c(O)c1-c1cccc2ccccc12`, for which the growth inhibition in assay [1] is 99.2% (active); in assay [2], 99.5% (active); in assay [3], 99.5% (active); in assay [4] it was 99% (active); in assay [5], 97.7% (active); in assay [6], 99.3% (active).

`COc1cc2c(cc1OC)C(Cc1cc(Br)c(OC)c(OC)c1)=[N+](C)CC2`: the growth inhibition in assay [1] was 1.65%; in assay [2], 4.4%; in assay [3], -12.4%; in assay [4], 9.65%; in assay [5], 1.05%; in assay [6], 11.2%.

With `COC(=O)OC(C#N)c1cccc([N+](=O)[O-])c1` (stereo unspecified), the growth inhibition in assay [1] was 15.8%; in assay [2], 8.8%; in assay [3] it was 6.2%; in assay [4] it was -13.7%; in assay [5], -3.9%; in assay [6] it was 9%.

Take `N/N=C1/CCCc2nonc21`: the growth inhibition in assay [1] was -19.7%; in assay [2] it was -17.1%; in assay [3] it was -29.4%; in assay [4], -22.2%; in assay [5], -25.4%; in assay [6] it was -48.4%.

With `CCOC(=O)C(=O)Cc1ccccn1`, the growth inhibition is -0.7% in assay [1]; -6.55% in assay [2]; -6.5% in assay [3]; -16.3% in assay [4]; 8.85% in assay [5]; -13.2% in assay [6].

On to `N#Cc1c(NC(=S)NC(=O)c2ccccc2)nc2c(c1-c1ccccc1)CCCC2`, for which the growth inhibition was 28% in assay [1]; 17.9% in assay [2]; 30.1% in assay [3]; 1.05% in assay [4]; 17.4% in assay [5]; 21.6% in assay [6].

For `CCCCOCCOCCOS(=O)(=O)c1ccc(C)cc1`, the growth inhibition was 11.1% in assay [1]; 1.6% in assay [2]; 12.6% in assay [3]; 5% in assay [4]; 10.2% in assay [5]; 13.9% in assay [6].

With `COc1cc(C(=O)Oc2c(C(C)=O)sc3c2c(=O)n(-c2ccccc2)c(=S)n3-c2ccccc2)cc(OC)c1OC`, the growth inhibition in assay [1] is 19.7%; in assay [2], -5.8%; in assay [3], 8.45%; in assay [4] it was -13.7%; in assay [5], 17.9%; in assay [6], 22.5%.

With `O=C1CN(/C=C(\c2ccccc2)S(=O)Cc2ccccc2)C(=S)N1` (stereo unspecified), the growth inhibition is -19.9% in assay [1]; -29.5% in assay [2]; -28.4% in assay [3]; -7.7% in assay [4]; 0% in assay [5]; -24.2% in assay [6].

For `CN1CCc2c1nc(-c1ccccc1)c1c2N(C)CC1`, the growth inhibition in assay [1] is 2.2%; in assay [2], -11%; in assay [3] it was -6.4%; in assay [4], 9.65%; in assay [5] it was -18.2%; in assay [6] it was -1.5%.

As for `O=C(O)CSc1nc2c(Cl)c(Cl)c(Cl)cc2[nH]1`, the growth inhibition in assay [1] was -11.7%; in assay [2] it was -14.1%; in assay [3], 2%; in assay [4] it was 1.6%; in assay [5], 13.2%; in assay [6] it was -9.9%.

Regarding `O=[N+]([O-])c1ccc2c(c1)Cc1cccc([N+](=O)[O-])c1-2`, the growth inhibition is 2% in assay [1]; -2.1% in assay [2]; 0.25% in assay [3]; -21.9% in assay [4]; -5.9% in assay [5]; 9.5% in assay [6].

For the compound `COC(=O)c1nc(=S)[nH]c(C(=O)OC)c1C(=O)c1ccc(C)cc1`, the growth inhibition was -3.7% in assay [1]; -7.15% in assay [2]; 5.75% in assay [3]; -14% in assay [4]; 10.6% in assay [5]; 21.4% in assay [6].

Consider `CCNC(=O)[B-][N+](C)(C)C`, for which the growth inhibition is 6.75% in assay [1]; 0.05% in assay [2]; 3.75% in assay [3]; 35.4% in assay [4]; -12.4% in assay [5]; 4.5% in assay [6].

`CCCCn1cnc2c(SCCNC(=O)N(C)N=O)ncnc21`: the growth inhibition in assay [1] was 6.3%; in assay [2], -8.25%; in assay [3], 10.3%; in assay [4] it was -45.3%; in assay [5], 3.5%; in assay [6] it was -2.05%.

With `CCOC(=O)c1sc(SC)nc1NC(=O)c1ccc(OC)cc1`, the growth inhibition was 24.6% in assay [1]; 21.7% in assay [2]; -31.6% in assay [3]; 17.2% in assay [4]; 2.1% in assay [5]; 19.1% in assay [6].

`CC=NC(C)(C)C`: the growth inhibition in assay [1] is -7.25%; in assay [2], -9.15%; in assay [3], -12.3%; in assay [4], -11.8%; in assay [5], 3.3%; in assay [6], -18.9%.

As for `CN(C)C(=O)c1ccc(-c2ccccc2)cc1O`, the growth inhibition was -10.3% in assay [1]; 20.2% in assay [2]; 0.05% in assay [3]; -18.1% in assay [4]; -10.1% in assay [5]; -4.65% in assay [6].

Turning to `CC(=O)OC1CCCC2CCCC21` (stereo unspecified), the growth inhibition in assay [1] was 0.2%; in assay [2], 5.2%; in assay [3], 1.25%; in assay [4], -5.7%; in assay [5] it was -2.35%; in assay [6], -3.75%.
